According to PubChem BioAssay (EPA / NIEHS):
Records with an inconclusive call do not appear. Calls of active or inactive are those of the source. The calls were made as follows, unless noted: active = hit-call score of the fitted dose curve at least 0.9, where 1 is the maximum; inactive = score below 0.9.

Columns and labels:
[1] = biological target: Nucleoli Translocation, AR (gene 367) (UniProt P10275); assay: UPITT_HCI_U2OS_AR_TIF2_Nucleoli_Antagonist: University of Pittsburgh U2OS Androgen Receptor-Transcriptional Intermediary Factor 2 (AR-TIF2) Antagonism High Content Imaging Assay for Nucleoli Translocation (AID 2283997; active = hit-call score of the fitted dose curve at least 0.9, where 1 is the maximum)
Procedure, shortened: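 U2OS cells co-expressing red-fluorescent-tagged human AR and green-fluorescent-tagged TIF2, imaged by high-content microscopy for nucleolar red fluorescence. Antagonist mode against DHT; primary screen at 20 uM final (0.2% DMSO).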

[2] = biological target: Nucleoli Translocation, AR (gene 367) (UniProt P10275); assay: UPITT_HCI_U2OS_AR_TIF2_Nucleoli_Agonist: University of Pittsburgh U2OS Androgen Receptor-Transcriptional Intermediary Factor 2 (AR-TIF2) Agonism High Content Imaging Assay for Nucleoli Translocation (AID 2283998; active = hit-call score of the fitted dose curve at least 0.9, where 1 is the maximum)
Procedure, shortened: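 U2OS cells expressing RFP-tagged human AR and GFP-tagged TIF2; red fluorescence in nucleoli quantified by high-content imaging. Primary screen at 20 uM final (0.2% DMSO); concentration-response 0.195–50 uM (0.5% DMSO), fitted upward versus DMSO.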

[3] = biological target: Ratio of Nucleoli Translocation and Cytoplasm, AR (gene 367) (UniProt P10275); assay: UPITT_HCI_U2OS_AR_TIF2_Nucleoli_Cytoplasm_Ratio_Antagonist: University of Pittsburgh U2OS Androgen Receptor-Transcriptional Intermediary Factor 2 (AR-TIF2) Antagonism High Content Imaging Assay for Ratio of Nucleoli Translocation and Cytoplasm (AID 2283999; active = hit-call score of the fitted dose curve at least 0.9, where 1 is the maximum;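 also: antagonists lower the DHT-driven ratio of nucleolar to cytoplasmic red signal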)
Procedure, shortened: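 U2OS cells expressing RFP-tagged human AR and GFP-tagged TIF2; compounds tested at 20 uM final (0.2% DMSO) in primary screen, 0.195–50 uM (0.5% DMSO) for concentration response. Readout: nucleolar-to-cytoplasmic red fluorescence ratio by high-content imaging, fitted relative to DHT.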

[4] = biological target: Ratio of Nucleoli Translocation and Cytoplasm, AR (gene 367) (UniProt P10275); assay: UPITT_HCI_U2OS_AR_TIF2_Nucleoli_Cytoplasm_Ratio_Agonist: University of Pittsburgh U2OS Androgen Receptor-Transcriptional Intermediary Factor 2 (AR-TIF2) Agonism High Content Imaging Assay for Ratio of Nucleoli Translocation and Cytoplasm (AID 2284000; active = hit-call score of the fitted dose curve at least 0.9, where 1 is the maximum;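 also: hits raise the red nucleolar to cytoplasm ratio above vehicle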)
Procedure, shortened: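 U2OS cells expressing RFP-tagged human AR and GFP-tagged TIF2; high-content imaging ratio of nucleolar to cytoplasmic red fluorescence, fitted as gain of signal vs DMSO. Single point at 20 uM final (0.2% DMSO); concentration-response 0.195-50 uM final (0.5% DMSO).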

[5] = CCTE_Harrill_HTTr_Viability_MCF7: CCTE's 6-hour Cell Viability Assessment for the High-Throughput Transcriptomics (HTTr) Platform, in MCF-7 cells cultured in DMEM + 10% fetal bovine serum, Harrill Lab (AID 2284010)
Procedure, shortened: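 Membrane integrity was scored by high-content imaging of propidium iodide dye exclusion after a 6 h exposure across an eight-point dilution series. Data were fitted bidirectionally relative to DMSO as negative control and baseline.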

[6] = CCTE_Harrill_HTTr_Apoptosis_MCF7: CCTE's 6-hour Apoptosis Assessment for the High-Throughput Transcriptomics (HTTr) Platform, in MCF-7 cells cultured in DMEM + 10% fetal bovine serum, Harrill Lab (AID 2284011)
Procedure, shortened: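 MCF-7 cells in DMEM + 10% FBS exposed 6 h to chemicals over an eight-point dilution series. Caspase-3/7 activation imaged by high-content CellEvent Green staining; fitted bidirectionally versus DMSO.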

[7] = CCTE_Harrill_HTTr_CellCount_MCF7: CCTE's Cell Proliferation Assessment for the High-Throughput Transcriptomics (HTTr) Platform, Harrill Lab (AID 2284012; active = hit-call score of the fitted dose curve at least 0.9, where 1 is the maximum;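 also: cells exposed to compound for six hours; intended direction is loss of nuclei count meaning fewer cells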)
Procedure, shortened: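 MCF-7 cells were exposed for 6 h to an eight-point dilution series; Hoechst-labeled nuclei were counted by high content imaging. Curves were fitted bidirectionally against DMSO as negative control and baseline, with signal loss indicating reduced cell count.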

[8] = CCTE_Shafer_MEA_dev_firing_rate_mean: CCTE's Neural Network Formation Assay for Mean Firing Rate, Shafer Lab (AID 2284031)
Procedure, shortened: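 Primary rat cortical neurons on 48-well, 16-electrode MEAs (PEI-coated, laminin at plating), exposed from day 0 with compound renewed at DIV 5 and 9. Spikes recorded DIV 5, 7, 9, 12; well-mean firing rate collapsed to trapezoidal AUC, loss-of-signal vs DMSO.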

[9] = CCTE_Shafer_MEA_dev_per_burst_spike_percent: CCTE's Neural Network Formation Assay for Percent of Spikes in a Burst, Shafer Lab (AID 2284032);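 also: fitted as a decrease in burst spike percentage below DMSO baseline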
Procedure, shortened: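 Rat primary cortical neurons on 16-electrode MEA wells, dosed from plating day 0 for 12 days with renewal on DIV 5 and 9; spikes-in-bursts percentage averaged over bursting electrodes, collapsed as AUC across days 5, 7, 9, 12; loss direction versus DMSO.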

[10] = CCTE_Shafer_MEA_dev_active_electrodes_number: CCTE's Neural Network Formation Assay for Number of Active Electrodes, Shafer Lab (AID 2284040; active = hit-call score of the fitted dose curve at least 0.9, where 1 is the maximum;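 also: potency for loss of active electrodes versus DMSO so lower counts are hits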)
Procedure, shortened: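 Rat cortical primary cultures, 1.5 x 10^5 cells/well, PEI-coated MEA, laminin drop. Continuous exposure DIV 0–12; full media/compound change DIV 5, 9. Readout: electrodes with mean firing ≥5 spikes/min; AUC across days; loss vs DMSO.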

[11] = CCTE_Shafer_MEA_dev_burst_rate: CCTE's Neural Network Formation Assay for Burst Rate, Shafer Lab (AID 2284042)
Procedure, shortened: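 Primary rat cortical neurons on PEI-coated 48-well MEA plates (laminin added with cells at plating) (16 electrodes/well), exposed from plating to day 12, dosing renewed at DIV 5 and 9. Burst rate averaged over active electrodes, recorded DIV 5, 7, 9, 12, summarized as AUC; loss versus DMSO.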

[12] = CCTE_Shafer_MEA_dev_bursting_electrodes_number: CCTE's Neural Network Formation Assay for Number of Bursting Electrodes, Shafer Lab (AID 2284043; active = hit-call score of the fitted dose curve at least 0.9, where 1 is the maximum;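 also: potency is for loss of bursting electrodes relative to DMSO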)
Procedure, shortened: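 Primary rat cortical neurons plated on 16-electrode MEA wells, exposed from day 0 with compound renewed at DIV 5 and 9. Electrodes bursting ≥1 burst per 2 min counted on days 5, 7, 9 and 12; trapezoidal AUC across days, fitted for loss versus DMSO.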

[13] = CCTE_Shafer_MEA_dev_per_burst_interspike_interval: CCTE's Neural Network Formation Assay for Burst Interspike Interval, Shafer Lab (AID 2284044);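 also: mean spike spacing inside bursts as AUC over recordings on days 5 7 9 12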
Procedure, shortened: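 Primary rat cortical neurons on 48-well MEA plates, exposed from day 0 through day 12, treatment renewed at DIV 5 and 9. Within-burst interspike interval recorded days 5, 7, 9, 12, well-averaged, summarised as AUC; negative fit versus DMSO.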

[14] = CCTE_Shafer_MEA_dev_burst_duration_mean: CCTE's Neural Network Formation Assay for Mean Burst Duration, Shafer Lab (AID 2284045)
Procedure, shortened: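 Primary rat cortical neurons on 48-well 16-electrode MEA plates, exposed from day 0 with renewal at DIV 5 and 9; spontaneous activity recorded on days 5, 7, 9, 12. Well-mean burst duration across bursting electrodes, collapsed as trapezoidal AUC; DMSO baseline.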

[15] = CCTE_Shafer_MEA_dev_interburst_interval_mean: CCTE's Neural Network Formation Assay for Mean Interburst Interval, Shafer Lab (AID 2284046);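 also: well-mean interburst interval of bursting electrodes as AUC over four recording days; curve fitted for decrease in interburst interval relative to DMSO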
Procedure, shortened: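 Recordings on days 5, 7, 9 and 12 give well-mean interburst interval across actively bursting electrodes, summarized as area under the curve. Cultures: rat cortical neurons, continuous exposure from day 0, compound renewed at feeds; decrease analyzed versus DMSO.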

[16] = CCTE_Shafer_MEA_dev_inter_network_spike_interval_mean: CCTE's Neural Network Formation Assay for Mean Inter-network Spike Interval, Shafer Lab (AID 2284047)
Procedure, shortened: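 Primary rat cortical neurons on 16-electrode MEA wells, exposed from plating day 0 through DIV 12, compound renewed at DIV 5 and 9 media changes. Mean interval between network-spike peaks recorded DIV 5, 7, 9, 12; collapsed as trapezoidal AUC, fitted downward versus DMSO.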

[17] = CCTE_Shafer_MEA_dev_network_spike_peak: CCTE's Neural Network Formation Assay for Mean Number of Electrodes in Network Spike, Shafer Lab (AID 2284049);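 also: fitted for loss of signal meaning fewer electrodes in network spikes than DMSO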
Procedure, shortened: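 Network-spike peak electrode count from recordings on days 5, 7, 9 and 12 was combined as trapezoidal area under the curve. Rat cortical cultures were treated continuously from plating, with compound renewed at each feed (DIV 5, 9); fits versus DMSO.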

[18] = CCTE_Shafer_MEA_dev_spike_duration_mean: CCTE's Neural Network Formation Assay for Mean Spike Duration, Shafer Lab (AID 2284051);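 also: mean network spike duration pooled as area under curve over DIV 5 to 12 recordings; potency for a decrease in mean network spike duration versus DMSO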
Procedure, shortened: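 Primary rat cortical neurons on 16-electrode MEA wells (PEI-coated, laminin in plating drop), exposed from plating through DIV 12 with compound renewed at DIV 5 and 9. Mean network-spike duration recorded DIV 5, 7, 9, 12; trapezoidal AUC across days, DMSO baseline.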

[19] = CCTE_Shafer_MEA_dev_network_spike_duration_std: CCTE's Neural Network Formation Assay for Standard Deviation of Network Spike Duration, Shafer Lab (AID 2284052);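 also: area under curve of spike duration SD across recording days 5 to 12; hits are decreases in network spike duration SD versus DMSO vehicle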
Procedure, shortened: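 Primary rat cortical neurons on PEI-coated 16-electrode MEA wells, exposed from plating day 0 through day 12 with compound renewed at DIV 5 and 9. Network spike duration SD recorded on days 5, 7, 9, 12, collapsed as trapezoidal AUC; loss-of-signal fit versus DMSO.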

[20] = CCTE_Shafer_MEA_dev_per_network_spike_spike_number_mean: CCTE's Neural Network Formation Assay for Mean Number of Spikes in a Network Spike, Shafer Lab (AID 2284053);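 also: fitted as decrease in spikes per network spike relative to DMSO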
Procedure, shortened: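 Primary rat cortical neurons on 48-well, 16-electrode MEA plates were exposed from plating to DIV 12, with dosing renewed on DIV 5 and 9. Spikes per network spike (0.05 s peak window) were recorded on DIV 5, 7, 9 and 12 and collapsed as trapezoidal AUC versus DMSO.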

[21] = CCTE_Shafer_MEA_dev_per_network_spike_spike_percent: CCTE's Neural Network Formation Assay for Percent of Spikes in a Network Spike, Shafer Lab (AID 2284054)
Procedure, shortened: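 Rat primary cortical neurons were grown on 48-well MEA plates (16 electrodes/well), exposed from plating day 0 through day 12, with treatment renewed on DIV 5 and 9. Percent of spikes within 0.05 s network-spike peaks was measured, summarised as AUC across days 5, 7, 9, 12.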

[22] = CCTE_Shafer_MEA_dev_LDH: CCTE's Lactate Dehydrogenase Assay for Cytotoxicity in the Neural Network Formation Assay, Shafer Lab (AID 2284068; active = hit-call score of the fitted dose curve at least 0.9, where 1 is the maximum;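 also: exposure for twelve days from plating with re-dosing on DIV 5 and 9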)
Procedure, shortened: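 Primary rat cortical neurons were plated on PEI/laminin MEA plates and exposed from day 0 for twelve days, with compound renewed at DIV 5 and 9. Cytotoxicity was determined by spectrophotometric LDH assay relative to DMSO.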

[23] = CCTE_Shafer_MEA_dev_AB: CCTE's Alamar Blue Assay for Cytotoxicity in the Neural Network Formation Assay, Shafer Lab (AID 2284083; active = hit-call score of the fitted dose curve at least 0.9, where 1 is the maximum;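 also: twelve days of exposure from plating with re-dosing on DIV 5 and 9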)
Procedure, shortened: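 Primary rat cortical neurons on PEI-coated 48-well MEA plates, 1.5 x 10^5 cells/well in laminin drop; compound exposure from day 0 of plating for twelve days, renewed at medium changes on DIV 5 and 9. Viability read as resazurin reduction by fluorescence, relative to DMSO.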

[24] = CCTE_Shafer_MEA_dev_mutual_information_norm: CCTE's Neural Network Formation Assay for Mutual Information Normalization, Shafer Lab (AID 2284091)
Procedure, shortened: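 Primary rat cortical neurons on PEI-coated 48-well MEA plates, 1.5 x 10^5 cells/well, exposed from day 0 through day 12 with re-dosing at DIV 5 and 9. Mutual information between electrodes recorded days 5, 7, 9, 12; trapezoidal AUC, loss-of-signal fit versus DMSO.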

[25] = CCTE_Shafer_MEA_dev_correlation_coefficient_mean: CCTE's Neural Network Formation Assay for Mean Correlation Coefficient, Shafer Lab (AID 2284093);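 also: well mean pairwise spike train correlation integrated as AUC over recording days 5 to 12; potency fitted for loss of correlation relative to DMSO vehicle wells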
Procedure, shortened: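 Spontaneous activity recorded on days 5, 7, 9 and 12 post-plating; pairwise spike correlations are averaged across active electrodes and collapsed to an area-under-curve. Rat cortical cultures are dosed from plating through 12 days, with compound renewed at media changes.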

Measured: AC50

Sequence of Nucleoli Translocation, AR (gene 367) (P10275 whole entry, looked up): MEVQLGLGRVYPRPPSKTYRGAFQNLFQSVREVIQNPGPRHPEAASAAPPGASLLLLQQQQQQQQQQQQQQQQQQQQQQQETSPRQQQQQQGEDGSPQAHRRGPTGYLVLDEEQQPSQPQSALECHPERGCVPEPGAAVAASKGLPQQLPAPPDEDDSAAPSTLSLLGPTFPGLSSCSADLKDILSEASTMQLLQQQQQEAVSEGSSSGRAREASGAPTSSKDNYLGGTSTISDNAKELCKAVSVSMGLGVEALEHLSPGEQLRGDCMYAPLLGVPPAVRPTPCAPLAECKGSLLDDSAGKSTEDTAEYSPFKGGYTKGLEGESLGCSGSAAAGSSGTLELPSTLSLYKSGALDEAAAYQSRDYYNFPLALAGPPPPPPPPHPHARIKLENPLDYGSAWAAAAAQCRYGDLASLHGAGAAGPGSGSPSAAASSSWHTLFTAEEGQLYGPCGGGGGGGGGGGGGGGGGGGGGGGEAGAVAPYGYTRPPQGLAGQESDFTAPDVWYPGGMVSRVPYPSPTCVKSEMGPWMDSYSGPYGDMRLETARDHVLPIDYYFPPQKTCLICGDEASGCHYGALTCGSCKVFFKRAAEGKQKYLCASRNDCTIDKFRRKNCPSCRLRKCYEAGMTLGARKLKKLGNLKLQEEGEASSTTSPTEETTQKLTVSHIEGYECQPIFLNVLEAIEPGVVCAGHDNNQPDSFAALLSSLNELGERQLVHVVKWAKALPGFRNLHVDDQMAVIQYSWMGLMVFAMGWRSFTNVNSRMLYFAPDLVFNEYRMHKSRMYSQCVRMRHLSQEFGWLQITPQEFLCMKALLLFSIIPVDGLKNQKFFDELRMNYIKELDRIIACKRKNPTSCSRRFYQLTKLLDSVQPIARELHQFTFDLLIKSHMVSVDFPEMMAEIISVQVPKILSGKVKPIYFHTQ
Sequence of Ratio of Nucleoli Translocation and Cytoplasm, AR (gene 367) (P10275 whole entry, looked up): as above

CCCCC(CC)COC(=O)c1cc(Br)c(Br)c(Br)c1Br (stereo not given)
inactive: [1] | [2] | [3] | [4] | [5] | [6] | [7] | [8] | [11] | [13] | [14] | [16] | [19] | [24]
active: [9] 18.8 µM | [10] 18.7 µM | [12] 18.8 µM | [15] 16.8 µM | [17] 18.9 µM | [18] 17.7 µM | [20] 18.8 µM | [21] 18.9 µM | [22] 15.9 µM | [23] 15.1 µM | [25] 18.8 µM
